Source: PMC10668032, “Altered binding affinity of SIX1-Q177R correlates with enhanced WNT5A and WNT pathway effector expression in Wilms tumor”
The full ranking holds about 33,000 sequences; the median of “e-score” is about -0.053, and the highest 2% start at about 0.38. The list comes from a sample in which the highest values are over-represented; it also holds similar and randomly drawn sequences.

target: T1, SIX1 homeodomain (reference allele) (human, UniProt Q15475 108-198); experiment: universal protein binding microarray; Universal all-10-mer PBM (8x60K, AMADID 030236), 300 nM GST-tagged protein, Alexa Fluor 488 anti-GST; buffer, salt, pH and temperature not stated (as in Berger); high values mean tight binding; settings: protein: ivt; tags: N-terminal GST; dsDNA, one strand shown
T1 sequence: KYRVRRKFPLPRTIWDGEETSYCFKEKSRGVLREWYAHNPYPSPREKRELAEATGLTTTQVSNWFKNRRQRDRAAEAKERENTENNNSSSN
In short: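 Homeodomains fused to GST were made by in vitro transcription/translation and measured by anti-GST western blot with a recombinant GST standard curve. At 300 nM final concentration, they were applied in duplicate to universal 'all 10-mer' protein binding microarrays (8×60K format).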

| Sequence | binding signal [E-score] |
| --- | --- |
| GGATCGAA | 0.267 ± 0.0826 |
| GGCTAATA | 0.201 ± 0.0383 |
| ACATATCT | 0.233 ± 0.09 |
| GAGATAGA | 0.183 ± 0.00408 |
| ATATCCCC | 0.457 ± 0.00651 |
| ATACCGCA | 0.4061 ± 0.00272 |
| GATCGGTA | 0.3365 ± 0.000728 |
| GTATCAAA | 0.452 ± 0.0436 |
| AATGATCC | 0.424 ± 0.011 |
| ATAGGAGA | 0.185 ± 0.0295 |
| AGCCGATC | 0.329 ± 0.0103 |
| AATACGGT | 0.231 ± 0.00828 |
| AAGGATAA | 0.167 ± 0.034 |
| GATCCTAA | 0.262 ± 0.00612 |
| ATCGGGTA | 0.337 ± 0.0486 |
| CAGTATCG | 0.4353 ± 0.00267 |
| AGATCGCG | 0.22 ± 0.0358 |
| TATATCAA | 0.361 ± 0.0752 |
| CGGGATAA | 0.17 ± 0.0308 |
| AATACTAC | 0.181 ± 0.00602 |
| AGAGTGAT | 0.268 ± 0.0506 |
| ATGCATGA | 0.162 ± 0.0129 |
| AATATCCA | 0.2955 ± 0.00224 |

| Sequence | binding signal [E-score] |
| --- | --- |
| CCCATCCG | 0.191 ± 0.101 |
| AGAGATAC | 0.38 ± 0.00418 |
| CGTATATA | 0.253 ± 0.0289 |
| TCATGGGA | 0.153 ± 0.0225 |
| ACTGATCT | 0.34 ± 0.0165 |
| ACGATCAT | 0.186 ± 0.0246 |
| CGAAGATC | 0.202 ± 0.00878 |
| CCATATGC | 0.159 ± 0.0297 |
| GATATGCA | 0.4032 ± 0.00302 |
| GATATGAC | 0.357 ± 0.048 |
| GTATTGCA | 0.169 ± 0.0405 |
| AAGTATCA | 0.461 ± 0.0304 |
| ATCACCCC | 0.302 ± 0.0208 |
| ACTCCATC | 0.162 ± 0.00629 |
| AGCAGTAT | 0.313 ± 0.00754 |
| GTGTTATA | 0.219 ± 0.0623 |
| TATATAAA | 0.197 ± 0.00308 |
| AAGGTGTC | 0.373 ± 0.0231 |
| AGATGTAT | 0.338 ± 0.00993 |
| GATCCGTA | 0.383 ± 0.00781 |
| AGATATGC | 0.353 ± 0.0369 |
| AACGACAC | 0.276 ± 0.0085 |
| GGAGGATA | 0.387 ± 0.0115 |

| Sequence | binding signal [E-score] |
| --- | --- |
| GCGTGATA | 0.437 ± 0.0364 |
| CATAATCC | 0.3 ± 0.0272 |
| GCAGATCA | 0.369 ± 0.0161 |
| ATCCTTTC | 0.212 ± 0.0474 |
| ATCCGCTG | 0.305 ± 0.0121 |
| GCAGATCC | 0.272 ± 0.0482 |
| GAGATACC | 0.44068 ± 0.000332 |
| CGGATCGC | 0.395 ± 0.05 |
| CTATCAAC | 0.29 ± 0.0532 |
| ATCATATG | 0.281 ± 0.0284 |
| ATAATATC | 0.358 ± 0.0729 |
| CTATCACC | 0.35 ± 0.0258 |
| TATGCGAA | 0.164 ± 0.0286 |
| AGTGATCG | 0.25 ± 0.00845 |
| AATAACAC | 0.151 ± 0.0395 |
| ACTAGATC | 0.181 ± 0.003 |
| CCGTATAG | 0.239 ± 0.00962 |
| CTGATACC | 0.4842 ± 0.00158 |
| CTATCGAA | 0.228 ± 0.0495 |
| AGATGAGA | 0.224 ± 0.0832 |
| ATCCATGC | 0.253 ± 0.0158 |
| ATATGGGC | 0.326 |
| ACTTACCG | 0.152 ± 0.00235 |

| Sequence | binding signal [E-score] |
| --- | --- |
| ATCGCCTG | 0.206 ± 0.0204 |
| ACGGATAA | 0.216 ± 0.0405 |
| CTCGTATA | 0.161 ± 0.055 |
| AGGGGGAT | 0.376 ± 0.0175 |
| ATAGATAT | 0.389 ± 0.0559 |
| CGGTATCA | 0.4855 ± 0.000332 |
| ATGGTATC | 0.469 ± 0.00713 |
| TACCTCTA | 0.204 ± 0.0372 |
| AGGTGTCC | 0.274 ± 0.042 |
| ACCGAGAT | 0.26507 ± 0.000212 |
| ATATTATA | 0.333 ± 0.0863 |
| CCAGATGA | 0.203 ± 0.0127 |
| ATACCAGA | 0.299 ± 0.0031 |
| CCATACAC | 0.174 ± 0.121 |
| GAGATCTA | 0.172 ± 0.0177 |
| ATATCAGC | 0.404 ± 0.0329 |
| GATCTCGC | 0.254 ± 0.0311 |
| TATGCGGA | 0.284 ± 0.018 |
| ATCCGGTC | 0.318 ± 0.00861 |
| TATAGGGA | 0.206 ± 0.00286 |
| CAACGATC | 0.277 ± 0.0168 |
| AATTGATC | 0.291 ± 0.0151 |
| ATCACGTC | 0.189 ± 0.0151 |

| Sequence | binding signal [E-score] |
| --- | --- |
| ATGTGATC | 0.32 ± 0.0109 |
| ATAGAATA | 0.162 ± 0.00811 |
| ATATGCGG | 0.274 ± 0.0261 |
| ATAGAGGA | 0.153 ± 0.03 |
| ATACGGAA | 0.218 ± 0.0296 |
| ATCACACA | 0.266 ± 0.0227 |
| ATATTATG | 0.299 ± 0.0542 |
| AAATGAGA | 0.16 ± 0.0635 |
| ATTATATA | 0.254 ± 0.0255 |
| CGGATTAA | 0.351 ± 0.0739 |
| AACAGATC | 0.2 ± 0.0405 |
| CCCGTATA | 0.29 ± 0.023 |
| AGATCATG | 0.295 ± 0.0208 |
| CGGTAATA | 0.23 ± 0.0198 |
| ACCCGATA | 0.4 ± 0.0453 |
| ACGACACC | 0.432 ± 0.024 |
| ACGATACT | 0.439 ± 0.00647 |
| ATCATCCA | 0.275 ± 0.0117 |
| AGACCGAT | 0.179 ± 0.0125 |
